# HSF-1 act: HSF-1 activators, primary screen, NIH3T3-HGL cells, MG132 stress, luminescence, single point; 300,000 compounds, 1.7% hits; NIH3T3-HGL HSF-1 luciferase reporter, 8 h; 100% = twice DMSO control signal; activation, % at 9 µM;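 active means mean replicate activation of at least 50% with a set share of replicates each reaching 50%; inconclusive means only one of those two conditions met; inactive means mean below 50% and too few replicates reaching it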;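 further: 0% = median of the neutral control wells and 100% = twice that signal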
# esBAF inh: Bmi1 luciferase reporter increase in mESCs, primary screen, esBAF inhibitor project, mouse ES cells, Bmi1 luciferase knock-in, single point | AID 602393, 2012 | 24 h; 100% = twice the neutral-well signal | 350,000 compounds, 2% hits | reporter increase, % at 12.5 µM; in the data active means activation above about 40%; inconclusive means no clear call, values can overlap the other calls;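 further: 0% = median of the plate's neutral control wells and 100% = double that signal; a rise in the Bmi1 reporter signal indicates esBAF inhibition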
# Vif imaging: HIV Vif self-association inhibitors, primary screen, imaging, HEK293T, single point; inhibition, % at 7.49 µM; 340,000 compounds, 0.35% hits; HEK293T cells, Vif self-association by quenched fluorescence, 24 h; AID 602346, 2012; in the data active means inhibition above about 50%, passing the limit was not always enough; inconclusive means no clear call, values can overlap the other calls; inactive means below about 31%
# HSF1 inh: HSF1 inhibitors in luciferase reporter cells, primary screen, cell-based, NIH3T3, luminescence; AID 2098, 2009; 300,000 compounds, 0.77% hits; activity change, negative = inhibition, % at 7.5 µM (by protocol); NIH3T3-HGL HSE-luciferase, MG132-induced, luminescence 8 h; hits give low values;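 active means more than half of replicate wells show activity change below -50%, luminescence cut by over half; inconclusive means some wells, but at most half, below -50%; inactive means no replicate well below -50%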;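 further: luciferase reports HSF-1 transcriptional activity via heat shock element; 0% = median of DMSO wells and -100% = zero luminescence signal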
# An asterisk follows results filed as active; u = inconclusive; x = no result given. Hits are enriched below; roughly 3.4% of the tested compounds scored in any of these assays.
SMILES,HSF-1 act,esBAF inh,Vif imaging,HSF1 inh
C[C@@H]1CN([C@H](C)CO)C(=O)c2cc(NC(=O)NC3CCCCC3)ccc2O[C@@H](C)CCCCO[C@H]1CN(C)Cc1ccncc1,x,3.0,x,x
CNc1ccccc1C(=O)OCC(=O)c1ccccc1,-2.3,58.6*,0.9,12.0
C/C(=N\NC(=O)CNC(=O)c1ccc(F)cc1)c1ccco1,29.1,-0.7,72.5*,11.8
CCN(CC)C(=O)c1cc2sc3ccccc3c2s1,38.6,80.4*,x,42.4
CNc1nc(-c2ccc([N+](=O)[O-])cc2)cs1,11.2,45.2*,-8.2,12.4
O=C(C[C@H]1CC[C@@H]2NC[C@H](O)COC[C@H]2O1)N1CCc2ccccc2C1,x,-1.4,x,x
COc1ccc(NC(=O)N(C)C[C@@H]2Oc3ccc(N(C)C)cc3C(=O)N([C@H](C)CO)C[C@H]2C)cc1,x,-7.2,x,x
N#Cc1c(N)n(C2OC(CO)C(O)C2O)c2ncnc(N)c12 (configuration not stated),78.4*,x,-3.2,78.4*
CCOc1ccc2ncc(S(=O)(=O)c3ccc(C)cc3)c(N3CCC4(CC3)OCCO4)c2c1,103.5*,x,-16.4,41.3
O=C(CCCCCCN1C(=O)c2ccccc2C1=O)N1CCC(c2ccccc2)C1 (configuration not stated),-71.4,x,30.4,-64.2*
Cc1ccc(S(=O)(=O)Nc2ccc3c(c2)CC(=O)N([C@H](C)CO)C[C@@H](C)[C@@H](CN(C)S(=O)(=O)c2ccc(Cl)cc2)O3)cc1,x,-1.3,x,x
O=C(COc1ccccc1F)Nc1ccc2c(c1)OCCO2,-42.5,-19.9,-3.0,-35.1
Cc1ccc(N2C(=O)[C@@H]3Cc4ccccc4CN3C2=O)cc1,x,55.2*,-2.0,x
Cc1cc(C)c(-c2csc(NC(=O)C3=COCCO3)n2)c(C)c1,-5.6,28.9,4.1,-3.9
COC(=O)CN1C(=O)Nc2ccc(Cl)cc2C1c1ccccc1 (configuration not stated),12.2,6.5,4.0,6.5
Cn1c(O)c(/C=N/NC(=O)c2cc3ccccc3cc2O)c2ccccc21,8.6,46.9*,-3.8,9.1
COc1ccccc1Oc1coc2cc(OCC(N)=O)ccc2c1=O,-7.3,-5.9,59.5*,-2.7
CC(C)(C)N=Cc1cc(-c2ccccc2)sc1O,43.1,73.5*,3.0,21.7
O=C(CCCN1C(=O)c2cccnc2C1=O)Nc1ccc(Br)cc1,-5.1,-1.9,59.2*,-4.3
Nc1nc(Nc2ccccc2)nc(N2CCCC2)c1[N+](=O)[O-],40.7,50.3*,2.9,32.4
CCc1ccc(C(=O)c2cncc(Br)c2)cc1,7.9,46.0*,-1.0,-7.0
C[C@H]1CN([C@@H](C)CO)C(=O)c2cc(NS(=O)(=O)c3cn(C)cn3)ccc2O[C@H]1CN(C)Cc1ccc(-c2ccccc2)cc1,x,-4.6,x,x
O=C(NC(=S)Nc1ccccc1F)c1ccc(Br)o1,28.3,49.3*,-9.1,21.4
COc1ccc(-c2nnc(SCC(=O)c3cccs3)o2)cc1,41.5,x,0.6,21.2
CC(=O)Nc1ccc2c(c1)C(=O)N(C)[C@H]1CC[C@H](CC(=O)Nc3ccccc3Cl)O[C@@H]1CO2,x,3.9,x,x
SMILES,HSF-1 act,esBAF inh,Vif imaging,HSF1 inh
CCOc1ccc(-c2nc(CSCC(=O)NCC3CCCO3)c(C)o2)cc1 (configuration not stated),-56.1,-79.0,-6.0,-57.3*
CCCNC(=O)C12CCC(C)(C(=O)O1)C2(C)C (configuration not stated),-2.0,x,0.4,-9.2
C(=C\c1ccco1)/C1=NN(c2ccccc2)C(c2ccco2)C1 (configuration not stated),77.9*,x,2.9,52.7
S=c1[nH]ccn1-c1cccc(Cl)c1Cl,-5.2,x,52.4*,-2.5
C[C@H](CO)N1C[C@H](C)[C@H](CN(C)CC2CC2)Oc2c(cccc2N(C)C)C1=O,x,0.1,x,x
C[C@H]1CN([C@@H](C)CO)C(=O)c2cc(C#CC(C)(C)O)cnc2O[C@@H]1CN(C)Cc1cccc(F)c1,x,-3.7,x,x
Cc1noc(C)c1NC(=O)N[C@@H]1CC[C@H](CCNC(=O)C2CCCC2)O[C@@H]1CO,x,-1.0,x,x
c1ccc(-c2cn(CC3CCCCC3)nn2)cc1,38.6,65.2*,-1.7,40.3
Cc1c(C(=O)NCc2ccccn2)oc2ccc(Br)cc12,47.0,53.8*,-8.9,24.2
CCc1ccc(NC(=O)c2cc(-c3ccco3)on2)cc1,80.3*,66.2*,x,38.6
O=C(C[C@@H]1CC[C@@H](NC(=O)CN2CCOCC2)[C@H](CO)O1)NC1CCCCC1,x,2.4,x,x
Cc1cc(N2CCN(C)CC2)nc2ccc(NC(=O)CCC(=O)N3CCN(c4ccc([N+](=O)[O-])cc4)CC3)cc12,6.4,-21.3,1.1,-7.9
C[C@H](NC(=O)C[C@@H]1C=C[C@@H](NC(=O)C2CCOCC2)[C@@H](CO)O1)c1ccccc1,x,1.4,x,x
CCOC(=O)c1cnn(-c2ccc(C(F)(F)F)cn2)c1N,60.6*,26.1,x,31.9
C/C(=N/NC(=O)c1ccco1)c1ccc(NC(=O)c2ccc(F)cc2)cc1,42.5,88.7*,x,20.5
Cn1cccc1C(=O)C(=O)Nc1cc(Cl)cc(Cl)c1,39.5,49.0*,-18.7,19.9
Cc1cccc(N2CCN(c3cccc(C)c3)C2c2cccnc2)c1,67.1*,11.7,-3.8,37.0
COC(=O)c1ccc(CSc2nc3ccccc3c(=O)n2CC(C)C)o1,71.5*,x,1.6,36.3
COc1ccc(NC(=O)Nc2ccc3c(c2)CC(=O)N([C@@H](C)CO)C[C@H](C)[C@@H](CN(C)C(=O)NC(C)C)O3)cc1,x,4.6,x,x
O=C(Nc1ccccc1F)N[C@H]1CC[C@H](CC(=O)N2CCCCC2)O[C@H]1CO,x,-0.2,x,x
O=C(O)COn1c(-c2ccccc2)nc2ccc([N+](=O)[O-])cc21,82.1*,48.7*,-9.2,39.7
N/C(Cc1cccs1)=N\OC(=O)COc1ccc(Cl)cc1Cl,u,71.4*,x,31.3
Cn1c(C(=O)O)c(CC(=O)Nc2ccc3c(c2)OCCO3)c2ccccc21,-68.5,-50.8,x,-65.6*
COC(=O)C[C@@H]1C=C[C@@H](NC(=O)Nc2ccc(C(F)(F)F)cc2)[C@@H](CO)O1,x,-0.9,x,x
CCN(Cc1cnn(C)c1)C(=O)c1cc(COc2cc(C)c(Cl)c(C)c2)on1,12.9,21.6,-2.7,3.1
SMILES,HSF-1 act,esBAF inh,Vif imaging,HSF1 inh
COC(=O)C1C(=O)C2=C(CC1C)NC(C)=C(C(=O)OCCOc1ccccc1)C2c1ccc(C)o1 (configuration not stated),3.7,0.2,-2.2,3.5
COc1ccc(C(=O)N/N=C/C(Br)=C/c2ccccc2)cc1,148.2*,26.8,x,116.3
COc1ccc2cc(CCC(C)=O)ccc2c1,30.1,57.6*,6.1,18.4
CC=Cc1ccc2n(c1=O)C[C@@H]1[C@@H](CO)[C@H](C(=O)NC3CCC3)N[C@H]21 (mixture of isomers),x,0.5,x,x
CC(C)(C)C(=O)OC/C(N)=N/OC(=O)c1ccc(Cl)cc1,41.6,x,5.6,14.5
CCOC(=O)Nc1ccc2c(C)cc(=O)oc2c1,30.8,43.0*,-7.3,18.5

# High-throughput results as filed in PubChem.
